Only some compounds are listed: those with a hit (about 7.5% of all), similar ones and a draw of the others.
FLuc counter: firefly luciferase modulation, counter-screen for miR-21 project | purified FLuc, Km substrates, luminescence inhibition | Potency, µM (highest dose often 57.5 µM), for the others: top-dose activity change, negative = inhibition, usual class: inhibitors | 360,000 compounds, 6.9% hits | P08659;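 also: plate controls were vehicle for no effect and reference inhibitor for full effect; nearly all actives have a fitted effect of over 55% in size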
Target sequence (P08659 whole entry, looked up): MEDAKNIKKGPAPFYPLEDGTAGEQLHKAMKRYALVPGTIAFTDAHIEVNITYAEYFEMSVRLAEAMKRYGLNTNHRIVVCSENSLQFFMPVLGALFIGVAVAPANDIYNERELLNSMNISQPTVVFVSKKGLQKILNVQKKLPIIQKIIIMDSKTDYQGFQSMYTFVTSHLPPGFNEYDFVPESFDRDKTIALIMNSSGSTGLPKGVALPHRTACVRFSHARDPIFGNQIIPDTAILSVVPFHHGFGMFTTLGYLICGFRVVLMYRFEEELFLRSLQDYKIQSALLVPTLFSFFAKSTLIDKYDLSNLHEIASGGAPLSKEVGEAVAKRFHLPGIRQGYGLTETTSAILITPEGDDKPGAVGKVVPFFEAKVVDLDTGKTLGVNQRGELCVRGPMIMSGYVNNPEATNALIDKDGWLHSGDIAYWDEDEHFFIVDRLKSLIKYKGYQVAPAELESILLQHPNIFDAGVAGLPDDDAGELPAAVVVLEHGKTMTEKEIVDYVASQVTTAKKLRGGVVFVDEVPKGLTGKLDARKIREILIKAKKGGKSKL
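Biochemical qHTS of compounds, final roughly 60 µM downward over six points, against 10 nM purified firefly luciferase using Km concentrations of substrates (10 uM D-luciferin, 10 uM ATP) in Tris acetate pH 7.5 buffer; luminescence output.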
NPC1 prom act: activates the NPC1 promoter | Huh7 NPC1 promoter luciferase reporter, 24 h | 320,000 compounds, 2.4% hits | Potency, µM (highest dose often 9.22 µM), without a hit: top-dose activation, hits mostly activators; also: % of control where 0% means no effect; nearly all actives have a fitted effect of over 60% in size
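Luminescence read-out of NPC1 promoter-driven luciferase in stably transfected Huh7 cells; compounds delivered in DMSO and left 24 h at 37C, 5% CO2, qHTS titration format.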
Rab9 prom act: activators of Rab9 promoter. 320,000 compounds, 2.8% hits. Huh7 Rab9 promoter-luciferase reporter, luminescence, 24 h. Potency, µM (series often up to 9.22 µM), without a hit: top-dose activation, negative = inhibition, hits mostly activators. AID 485297; also: % of control where 0% means no effect; nearly all actives have a fitted effect of over 60% in size
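Cell-based reporter: Huh7 stable for Rab9 promoter-driven luciferase, plated in reduced-serum medium with 10% FBS at 1500 cells/well, compound-treated 24 h at 37 °C, luminescence read after 10 min reagent.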
SMN2 splice enh: increases expression of the SMN2 splice variant | 210,000 compounds, 2.8% hits | Potency, µM (titrated, usually from 46.1 µM), inactives show at the top dose activity change, positive = activation, hits mostly activators | HEK293 SMN2-luciferase splicing reporter, luminescence, 30-36 h; also: % of control where 0% means no effect; nearly all actives have a fitted effect of over 55% in size
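HEK293 cells carry an SMN2 […]–luciferase reporter in which exon 7 inclusion puts luciferase in frame. Cells were plated 10-12 h before compound addition, then incubated 30-36 h at 37C. ONE-Glo luminescence was read; sodium butyrate at 4.5 mM final served as control.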
ELG1 genotoxic: genotoxicity induction in ELG1-luciferase HEK293T cells; Potency, µM (top dose mostly 46 µM), for the others: top-dose activity change, positive = activation, most hits filed as activators; HEK293T ELG1-luciferase reporter, luminescence, 16 h; 330,000 compounds, 1.3% hits; also: % of control where 0% means no effect; nearly all actives have a fitted effect of over 60% in size
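Genotoxicity was scored as increased ELG1-luciferase reporter signal, measured by ONE-Glo luminescence (30 min, room temperature). Compound or vehicle exposure of the HEK293T reporter cells lasted 16 hr at 37°C.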
Luc counter: counter-screen: inhibitors of Kinase-Glo firefly luciferase; Q27757; Kinase-Glo luciferase, ATP luminescence, 8 min; Potency, µM (titrated, usually from 38.3 µM), without a hit: at the top dose activity change, negative = inhibition, hits mostly inhibitors; 200,000 compounds, 0.28% hits; also: % is scaled to controls: 0 for no effect and ±100 for the full control effect; nearly all actives have a fitted effect of over 60% in size
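Substrate mix (final 50 mM imidazole pH 7.2, 50 mM KCl, 7 mM MgCl2, 10 uM ATP, 0.01% Tween 20, 0.05% BSA) plus pin-tool compound, then Kinase-Glo detection mix; 8 min ambient, luminescence read.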
The depositor's hits bear a star; ? = inconclusive; nt = no result given; [ ] = remark or other dose. Calls follow the shape of the dose curve; as a rule, active = well fitted curve in the direction sought with a large enough effect; inconclusive = small, poorly fitted or top-dose-only effect, or another doubt; inactive = no such curve, though single readings can be large; an effect the other way counts as inactive or inconclusive. Potency is read from the fitted curve at half-maximal effect.

SMILES	FLuc counter	NPC1 prom act	Rab9 prom act	SMN2 splice enh	ELG1 genotoxic	Luc counter
COc1cc(NC(=O)c2ccccc2)cc(OC)c1	19µM*	6.3µM*	?	?	?	-18%
COc1ccc(/C=N/NC(=O)c2nnn(-c3nonc3N)c2-c2cccs2)cc1OC	19µM*	0%	11%	nt	-11%	nt
COc1cc(NC(=O)c2noc3c2CCc2ccccc2-3)cc(OC)c1OC	?	nt	nt	-29%	nt	nt
CNS(=O)(=O)c1cccc(C(=O)OCC(=O)c2cc(C)n(-c3ccc4c(c3)OCO4)c2C)c1	?	-1%	-3%	-24%	11%	2%
CCC(C)(C)NC(=S)Nc1ccc(-c2nc3ccc(C)cc3s2)cc1	2.7µM*	4.5µM*	2.8µM*	28%[1.84 µM]	9.2µM*	-3%
CC(=O)c1ccc(OC(=O)/C=C/c2ccccc2)cc1	2.7µM*	-3%	-2%	nt	2%	nt
Cc1ccccc1OCC(=O)N(Cc1ccc(C(C)C)cc1)C1CCS(=O)(=O)C1 (configuration not stated)	-6%	nt	nt	-15%	nt	nt
Cc1ccc(S(=O)(=O)NCCC(=O)NC2CC2)cc1	2%	-1%	-8%	nt	0%	nt
COc1cc(C(=O)NCc2ccncc2)cc(OC)c1OC	1%	-1%	-1%	nt	4%	-5%
COc1ccc(NC(=O)CSc2nnc(-c3ccc(C)cc3)o2)cc1	0%	nt	nt	nt	nt	nt
CCOc1ccc(Cc2nc(N)nc(N)n2)cc1	2%	-1%	-1%	-34%	6%	-1%
Cc1nn(Cc2ccccc2)c(C)c1/C=N/NC(=O)c1ccccc1O	7.6µM*	-8%	-8%	nt	2%	nt
O=C(c1cccc(Cl)c1)N1CCN(CCCc2ccccc2)CC1	2%	-1%	5%	nt	4%	nt
O=C(c1cc(S(=O)(=O)N2CCCC2)c[nH]1)N1CCN(c2cccc(Cl)c2)CC1	-8%	nt	nt	nt	nt	nt
COc1ccc(/C=c2\s/c(=C\C(=O)C(C)(C)C)[nH]c2=O)cc1O	24µM*	-1%	-3%	nt	-9%	nt
Cc1nc(NC(=O)c2ccccc2O)sc1C	5.4µM*	4µM*	3.2µM*	nt	5.8µM*	nt
CCCc1cc(C(=O)N/N=C/c2cccn2C)cs1	17µM*	?	?	nt	18µM*	nt
COc1ccc(-c2cc(=O)n3[nH]cnc3n2)cc1	15µM*	nt	nt	nt	nt	nt
COC(=O)Cc1[nH]n(-c2nc3ccccc3s2)c(=O)c1C(C)=Nc1ccc(Cl)cc1	12µM*	-44%	-58%	nt	2%	nt
O=[N+]([O-])c1cccc(C=Nc2cc3c(cc2Br)OCCO3)c1	?	-2%	0%	17%	1%	-3%
O=C(CSc1nnc(NC(=O)c2ccco2)s1)Nc1cccc(F)c1	6.7µM*	?	?	nt	?	nt
COc1cc(C2Nc3cccc4cccc(c34)N2)cc(OC)c1OC(C)=O	17µM*	-2%	2%	4%	5%	-7%
COc1ccc(C)cc1NC(=O)c1ccc2c(=O)n3c(nc2c1)CCCCC3	-20%	21%	0%	10%	-10%	nt
Fc1ccccc1OCCSc1nnnn1-c1ccccc1	3µM*	2.5µM*	?	3.2µM*	10µM*	-5%
CC1CCN(CC(CS(=O)(=O)c2ccc([N+](=O)[O-])cc2)N2CCC(C)CC2)CC1 (configuration not stated)	0%	-23%	-42%	nt	-9%	nt
SMILES	FLuc counter	NPC1 prom act	Rab9 prom act	SMN2 splice enh	ELG1 genotoxic	Luc counter
O=C(NCCNC(=O)c1cc(Cl)ccc1Cl)c1cnccn1	-2%	2%	5%	nt	-2%	nt
CC(C)CCNC(=O)NC(=O)COC(=O)C1CCN(S(=O)(=O)c2ccccc2F)CC1	4%	-4%	-7%	3%	0%	3%
Cc1ccc(Nc2cc(C(=O)NCCCN3CCOCC3)c3ccccc3n2)cc1C	12µM*	16%	-4%	nt	0%	nt
Cc1ccc(OCC(=O)O/N=C(\N)c2ccccn2)cc1C	12µM*	2.2µM*	?	nt	8.2µM*	nt
Nc1ccc(C(=O)N/N=C/c2cccc(Oc3ccccc3)c2)cc1	12µM*	0%	9%	nt	5%	nt
Brc1ccc(-c2csc(N3CCC(c4ccccc4)C3)n2)cc1 (configuration not stated)	6µM*	?	?	-33%	8%	3%
CCOc1ccc(-c2c(C(=O)N/N=C/C3CC=CCC3)nnn2-c2nonc2N)cc1 (configuration not stated)	1%	1%	-3%	nt	2%	nt
O=C(Nc1ccccc1)C1=C[C@@H](C2CC2)C[C@@H](OCCCCO)O1	17µM*	0%	1%	nt	?	nt
CC(C)C1Oc2ccccc2C(=O)N(CC(=O)c2ccc3c(c2)OCCO3)C1=O (configuration not stated)	2.4µM*	1.1µM*	1.4µM*	nt	?	nt
CS(=O)(=O)Nc1ccc(C(=O)Nc2ccc3c(c2)OCCO3)cc1	19µM*	?	?	?	?	6%
NC(=O)c1ccc(-c2noc(-c3ccccc3F)n2)cc1	3µM*	0.32µM*	0.32µM*	nt	?	nt
COc1cc(NC(=O)c2cccs2)c(C(=O)OCC(=O)c2cc(C)n(-c3ccc(F)cc3)c2C)cc1OC	9.5µM*	0%	0%	-9%	8%	-2%
CCCCc1c(O)n(-c2ccccc2)[nH]c1=O	nt	nt	nt	nt	nt	0%[39.9 µM]
COc1ccc(-c2nc(C)c(C(C)=O)n2O)cc1OC	?	6%	3%	23%	4%	-10%
CCc1cc(=O)oc2c3c(cc(OCC(=O)NCCCCCC(=O)O)c12)OC(C)(C)CC3	?	-3%	-3%	nt	9%	nt
O=C(Nc1ccc(-c2nnco2)cc1)c1ccccc1	?	28%	15%	20%	?	0%
COc1ccc(-c2cc(C(=O)OCc3ccccn3)c3ccccc3n2)cc1	6.7µM*	11%	16%	nt	-3%	nt
O=C(NCC1COc2ccccc2O1)c1cccc(S(=O)(=O)N2CCN(c3ccccc3)CC2)c1 (configuration not stated)	-1%	-5%	-6%	nt	-7%	nt
Fc1ccc(-c2cc(-c3ccccc3)c3c(n2)-c2cc(F)ccc2OC3)cc1	2%	nt	nt	-5%	nt	nt
CC(=O)N(c1nnc(-c2cccc(C)c2)s1)C1CCCC1	24µM*	?	?	nt	23%	nt
O=C(N/N=C/c1ccccn1)c1c[nH]c2ccccc12	8.5µM*	2µM*	2.8µM*	nt	?	nt
Cc1cc(/C=N/Nc2ccc([N+](=O)[O-])cn2)c(C)n1-c1ccccc1	?	?	3.5µM*	?	?	13%
Brc1csc(C=Nc2ccc3c(c2)OCCOCCOCCOCCO3)c1	3%	-2%	0%	-4%	2%	-3%
COc1cccc(CN2CCNC(=O)C2CC(=O)N(C)CCC2CCOCC2)c1OC (configuration not stated)	-2%	2%	-1%	nt	3%	nt

Source: PubChem BioAssay (National Center for Advancing Translational Sciences (NCATS))
